In the supplement of paper PMC6555819:

System: VDR:RXRa (NR concentration 270 nM, RXRa partner concentration 90 nM)
Assay: PBM binding z-score (relative to random genomic background probes); higher = stronger binding; sequences stand for … in GC…GCGATTGACAGCGTAGAATGAAGG
Method: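 Protein-binding microarray (Agilent 4x180K custom design, double-stranded 60-nt probes: 5' GC cap, 34-nt variable region, 24-nt constant primer region; full probe sequence given). Purified or IVT nuclear receptor:RXRα heterodimers (3:1 NR:RXRα, mostly 270:90 nM) or homodimers were incubated for 1 h in PBS with 2% milk and no ligand, then detected with Alexa488 antibodies. Fluorescence from o1-orientation probes (~5 replicates averaged) was converted to z-scores against 500 random hg19 background probes. Variable regions are seed direct-repeat (DR0–DR5) sites, all their single-nucleotide variants and half-site ablations.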

Sequence	PBM binding z-score
CAAACTAGCTCACAGAGGTCAAAGTCCGTGCGTA	5.02
TCATATAGGTAAAATGTGAAAGTCGGTGTGGTAA	0.774
AATACAGGGTTACTAGGCCAGAGTAGGTACGAAT	0.824
TGAATGAGGTTAAAGATCAGGTAACGTGGCGTCG	1.92
CCACCAAGGTGAACAAGGTCGTTGATTACTATTC	6.23
AGTCTAAGTTCAGGACGAGGTAACGTAAAGCACG	2.58
ATCTCTAAGTAAAGATAGTTCAGTGAATGCAAAT	0.741
CGTCAAAGTTCAAGGTAACGTGACAGAAAGCAGC	3.71
AGAATGAGGTTAAGATGAGGGAAACAGAATACAT	1.43
CTACCAAGGTGAACAAGCTCGTTGATTACTATTC	0.121
AGTCAAAGTTCGTCTAGGTAACGTAAGATATGCT	2.59
GCTCGGAGGACAACGTCAGAGCTTTGTCCGTAGA	-0.935
GCTACAGGGTCAGCTAGAGGCCAGAGTATGGAAA	3.35
CCTAGCAGACCAGGGTCACTCAAGCATTTCGCTT	2.69
GGAACGAGGGCAAAGTTGAAAGCATCTGTCGACG	1.76
TCTAGCAGGCCAGAGGGTCCCTCAAGAGGTACGG	-0.431
CGTCCAAGATCATAGGAGGTCAGTGAAGACAGAT	2.63
TCTTGTAGATCAAGCAGGTTTAGAAAGCCTGAGT	0.444
GCAGACAGGTGAAACACAGGTAACTCAGGGTGGC	-0.244
TAGCCTTGGTCATGCGGGCCAGTATAGTGTCGGC	-0.724

Sequence	PBM binding z-score
CGTCAAAGTTCAACTAAGGTAGCGTAAAGCACGC	4.35
CCTAGTCGGTCAAGGTCACACACGCTATAGGTAC	4.29
ATCGAAAGGTCGACGAGGTGTGTATACACCGTTT	3.81
CCTCCAAGGTCAATGCTAGGTCAGTGAAAGCATT	4.74
CCTACTTGGCCACGAAAGGTCATTGATTCAGTGA	4.14
TCATATAGGTAAAGGCTAGGTGAAAGTCCGATCT	0.546
TCTGCTAGGTCAACAATGGTCAGCTAATCTGCTA	1.84
GCGACTGGCGCAAAGCAGGTTACCATAAGGTTGG	-0.716
TCTCGGAGGACATGAAGGTCAGAGCTTTCCAGAG	1.77
CCGACTGGGCCAAAGGTCATTGATTCCAATGCTC	4.58
CCAACTAGGTCAAAGGTCAAAGTCGAGCCAACCA	6.81
AGTCAAAGTCCAGGACGAGGTAACGTAAAGCACG	-0.202
ACAGACAGGTGATGTAGGTAACTCAGGCTATCAT	-0.00251
GCTTACGGGTCAAAGGTAATAGCATGAATAGAAT	4.12
TAGCCTAGGTCATTGCGCCAGTATAGTACGCATC	2.33
CGTCAAAGCTCAAGGTAACGTAACAGAAAGCAGC	-0.278
GCGACTGGGGCAAAGTAGGTTACCATAAGGTTGG	-0.0639
CAAACTAGGACAAAGGTCAAAGTCGAGCCAACCA	4.93
ATCTCTTGGTAAAAGTTCAGTGAATCCCGAGGAT	1.14
CCTTACGGGACACTGACAGGTTATAGCATTTGGA	-0.00746
